# In the supplement of paper PMC8728848:
# About 410 targets per protein were measured; listed, in parts, are those with the strongest signals and a random draw of the rest.
# B1: B725 (Bifidobacterium sp) (protein)
# chain: MNNTTRAVIATAAIGALLIPLAGCGNTTTSSGKTELTVWSWDASIDRAAKSFMKANPDITVKVSNVGSTEETYTALNNAAQAGSGLPDVTLIEYLAIPQFVHSDTLMDLSKVYNTAKLKDTFTPGTWNSVNINGGLYAMPADSGPMAYFYDKDVFDKAGISEPPTTWDEFYEDAKKIRATGSYITSDSGDAGLFNAMMWAMGGHAYKLNDDKLTINIAKDKGAQRFMDLWQKMRDEDLIDVHTKTWTDDWMKSLGDGSIASLISGAWMANNLLQGVPQATGKFRVALLPTIDGTPINGEYGGSGLAITKKIPDGKLDAAKKFVEYVTTNDEGIDARVSNGSFPATTKTLNQKDFLAKTTLRNTDGSDNEFFGGQKYNEIFSQAAKDVTGKWEFLPFEPYARSVYNDNMGSFFAGKTSFRTAADNWQKALKDYAKDQGFTVQ
# Columns and labels:
# Experiment in all cases: glycan array binding signal (z-score within array); higher = stronger binding
# Conditions in all cases: glycan notation: IUPAC condensed, linker removed
# [1] = target: Fuc(a1-2)Gal
# How it was run: (§1)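 The Consortium for Functional Glycomics database supplied 3228 glycan arrays, of which those lacking an available protein sequence were dropped. The binding signal, a within-array Z-score, was averaged across arrays of the same protein sequence and across linkers. Negative scores can be read as non-binding.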
# [2] = target: Fuc(a1-2)Gal(b1-3)GalNAc
# How it was run: as §1
# [3] = target: Fuc(a1-2)Gal(b1-3)GlcNAc(b1-2)Man(a1-3)[Fuc(a1-2)Gal(b1-3)GlcNAc(b1-2)Man(a1-6)]Man(b1-4)GlcNAc(b1-4)[Fuc(a1-6)]GlcNAc
# How it was run: as §1
# [4] = target: Fuc(a1-2)Gal(b1-3)GlcNAc6S
# How it was run: as §1
# [5] = target: Fuc(a1-2)Gal6S(b1-4)Glc
# How it was run: as §1
# [6] = target: Fuc(a1-2)[Gal(a1-3)]Gal(b1-4)[Fuc(a1-3)]GlcNAc(b1-3)GalNAc
# How it was run: as §1
# [7] = target: Fuc(a1-2)[Gal(a1-4)]Gal(b1-4)GlcNAc
# How it was run: as §1
# [8] = target: Fuc(a1-2)[GalNAc(a1-3)]Gal(b1-4)Glc
# How it was run: as §1
# [9] = target: Fuc(a1-2)[GalNAc(a1-3)]Gal(b1-4)[Fuc(a1-3)]GlcNAc
# How it was run: as §1
# [10] = target: Fuc(a1-3)[Gal(b1-4)]GlcNAc(b1-3)Gal(b1-4)[Fuc(a1-3)]GlcNAc(b1-3)Gal(b1-4)[Fuc(a1-3)]GlcNAc
# How it was run: as §1
# [11] = target: Fuc(a1-3)[Gal(b1-4)]GlcNAc(b1-3)GalNAc
# How it was run: as §1
# [12] = target: Fuc(b1-3)GlcNAc
# How it was run: as §1
# [13] = target: Gal(a1-3)Gal(b1-4)GlcNAc(b1-2)Man
# How it was run: as §1
# [14] = target: Gal(a1-3)Gal(b1-4)GlcNAc(b1-3)GalNAc
# How it was run: as §1
# [15] = target: Gal(b1-3)[Fuc(a1-4)]GlcNAc(b1-3)Gal(b1-4)[Fuc(a1-3)]GlcNAc
# How it was run: as §1
# [16] = target: Gal(b1-3)[GlcNAc(b1-6)]GalNAc
# How it was run: as §1
# [17] = target: Gal(b1-4)GalNAc(a1-3)[Fuc(a1-2)]Gal(b1-4)GlcNAc
# How it was run: as §1
# [18] = target: Gal(b1-4)GlcNAc(b1-2)Man(a1-3)[Gal(b1-4)GlcNAc(b1-2)Man(a1-6)]Man(b1-4)GlcNAc(b1-4)[Fuc(a1-6)]GlcNAc
# How it was run: as §1
# [19] = target: Gal(b1-4)GlcNAc(b1-2)Man(a1-3)[Gal(b1-4)GlcNAc(b1-2)Man(a1-6)][Gal(b1-4)GlcNAc(b1-4)]Man(b1-4)GlcNAc(b1-4)[Fuc(a1-6)]GlcNAc
# How it was run: as §1
# [20] = target: Gal(b1-4)GlcNAc(b1-3)Gal(b1-4)Glc
# How it was run: as §1
# [21] = target: Gal(b1-4)GlcNAc(b1-3)Gal(b1-4)GlcNAc(b1-3)Gal(b1-4)GlcNAc
# How it was run: as §1
# [22] = target: Gal(b1-4)GlcNAc(b1-3)Gal(b1-4)GlcNAc(b1-3)Gal(b1-4)GlcNAc(b1-2)Man(a1-3)[Gal(b1-4)GlcNAc(b1-3)Gal(b1-4)GlcNAc(b1-3)Gal(b1-4)GlcNAc(b1-2)Man(a1-6)]Man(b1-4)GlcNAc(b1-4)GlcNAc
# How it was run: as §1
# [23] = target: Gal(b1-4)GlcNAc(b1-3)Gal(b1-4)GlcNAc(b1-3)Gal(b1-4)GlcNAc(b1-2)Man(a1-3)[Gal(b1-4)GlcNAc(b1-3)Gal(b1-4)GlcNAc(b1-3)Gal(b1-4)GlcNAc(b1-2)Man(a1-6)]Man(b1-4)GlcNAc(b1-4)[Fuc(a1-6)]GlcNAc
# How it was run: as §1
# [24] = target: Gal(b1-4)GlcNAc(b1-3)Gal(b1-4)GlcNAc(b1-3)Gal(b1-4)GlcNAc(b1-2)[Gal(b1-4)GlcNAc(b1-3)Gal(b1-4)GlcNAc(b1-3)Gal(b1-4)GlcNAc(b1-6)]Man(a1-6)[Gal(b1-4)GlcNAc(b1-3)Gal(b1-4)GlcNAc(b1-3)Gal(b1-4)GlcNAc(b1-2)Man(a1-3)]Man(b1-4)GlcNAc(b1-4)[Fuc(a1-6)]GlcNAc
# How it was run: as §1
# [25] = target: Gal(b1-4)GlcNAc(b1-3)Gal(b1-4)GlcNAc(b1-3)Gal(b1-4)GlcNAc(b1-3)Gal(b1-4)GlcNAc(b1-2)Man(a1-3)[Gal(b1-4)GlcNAc(b1-3)Gal(b1-4)GlcNAc(b1-3)Gal(b1-4)GlcNAc(b1-3)Gal(b1-4)GlcNAc(b1-2)Man(a1-6)]Man(b1-4)GlcNAc(b1-4)GlcNAc
# How it was run: as §1
# [26] = target: Gal(b1-4)GlcNAc(b1-3)Gal(b1-4)GlcNAc(b1-3)Gal(b1-4)GlcNAc(b1-3)Gal(b1-4)GlcNAc(b1-2)Man(a1-3)[Gal(b1-4)GlcNAc(b1-3)Gal(b1-4)GlcNAc(b1-3)Gal(b1-4)GlcNAc(b1-3)Gal(b1-4)GlcNAc(b1-2)Man(a1-6)]Man(b1-4)GlcNAc(b1-4)[Fuc(a1-6)]GlcNAc
# How it was run: as §1
binder,measurement,setting,value
B1,glycan array binding signal (z-score),[1],-0.221
same,glycan array binding signal (z-score),[2],-0.216
same,glycan array binding signal (z-score),[3],-0.181
same,glycan array binding signal (z-score),[4],-0.234
same,glycan array binding signal (z-score),[5],-0.199
same,glycan array binding signal (z-score),[6],-0.208
same,glycan array binding signal (z-score),[7],-0.23
same,glycan array binding signal (z-score),[8],-0.222
same,glycan array binding signal (z-score),[9],-0.217
same,glycan array binding signal (z-score),[10],-0.21
same,glycan array binding signal (z-score),[11],-0.216
same,glycan array binding signal (z-score),[12],-0.226
same,glycan array binding signal (z-score),[13],-0.214
same,glycan array binding signal (z-score),[14],-0.225
same,glycan array binding signal (z-score),[15],-0.203
same,glycan array binding signal (z-score),[16],-0.224
same,glycan array binding signal (z-score),[17],-0.218
same,glycan array binding signal (z-score),[18],-0.204
same,glycan array binding signal (z-score),[19],-0.231
same,glycan array binding signal (z-score),[20],6.34
same,glycan array binding signal (z-score),[21],6.94
same,glycan array binding signal (z-score),[22],5.11
same,glycan array binding signal (z-score),[23],4.38
same,glycan array binding signal (z-score),[24],7.51
same,glycan array binding signal (z-score),[25],5.3
same,glycan array binding signal (z-score),[26],4.85
